# HPGD block: inhibitors of human 15-hydroxyprostaglandin dehydrogenase (HPGD); purified HPGD, NADH fluorescence kinetic, PGE2 substrate; hit rate 4.3% among 150,000; Potency, µM, inactives show top-dose activity change, negative = inhibition, usual class: inhibitors; note: potency is the fitted concentration of half-maximal effect
# Target sequence (P15428 whole entry, looked up): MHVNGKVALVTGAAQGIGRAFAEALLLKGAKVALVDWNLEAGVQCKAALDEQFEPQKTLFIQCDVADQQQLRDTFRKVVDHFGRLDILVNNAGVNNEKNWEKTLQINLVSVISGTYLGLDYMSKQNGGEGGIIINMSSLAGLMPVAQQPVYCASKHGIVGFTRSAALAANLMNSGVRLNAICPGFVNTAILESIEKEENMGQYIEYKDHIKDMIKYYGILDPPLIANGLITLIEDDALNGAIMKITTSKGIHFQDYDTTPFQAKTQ
#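 20 nM HPGD preincubated 15 min at room temperature with compound in 50 mM Tris-HCl pH 8, 0.01% Tween 20. Started with 1 mM NAD+ and 30 uM prostaglandin E2; NADH fluorescence (360/450 nm) read 5 times over 30-s intervals, last minus first.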
# PNC inhibitor: blocks assembly of the perinucleolar compartment | PC3M PTB-GFP, PNC prevalence imaging, 16 h; hits give low values | activity change (PNC), negative = inhibition, % at 10 µM | hit rate 3.1% among 140,000 | AID 2417;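 active = readout at or below -70, meaning at least 70% loss of cells showing the perinucleolar compartment, a nuclear body marking cancer cells; inconclusive = readout between -30 and a set limit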;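 note: plate controls were DMSO wells for no effect and camptothecin positive control wells for full effect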
#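 PC3M cells stably expressing PTB-GFP, 750–1000 cells/well, treated 16 h at 37 °C with compound (23 nl of library stock), in duplicate. After paraformaldehyde fixation and Hoechst stain, imaged at 20x; PNC prevalence scored by image analysis.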
# ALDH1A1 inh: inhibitors of human aldehyde dehydrogenase 1A1. P00352. Purified ALDH1A1, NADH fluorescence, propionaldehyde substrate. Potency, µM (highest dose often 75.3 µM), without a hit: top-dose activity, negative = inhibition, actives largely listed as inhibitors. hit rate 7.3% among 220,000;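 note: potency is the fitted concentration of half-maximal effect; plate controls were no enzyme wells and a reference inhibitor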
# * marks the source's active call; other numbers are inactive results; ? = inconclusive; . = no result shown; [ ] = another dose, or the depositor's remark. A selection: hits, their analogues and other compounds. The true share with any hit is near 11%. Unless noted, calls come from the whole dose curve; as a rule, active = well fitted inhibition curve with a large enough effect (not every such curve was filed as active); inconclusive = small, poorly fitted or top-dose-only effect, or another doubt; inactive = no such curve, though single readings can be large or run the other way. Unless noted, % is set by controls: 0 for no effect and ±100 for the full control effect.
SMILES,HPGD block,PNC inhibitor,ALDH1A1 inh
CC(C)(CO)NC(=O)Nc1ccc(Cl)c(Cl)c1,.,.,2%
O=C(CNCC1CCCO1)Nc1ccccc1N1CCOCC1 (stereo unspecified),-4%,-86*,?
O=C(COC(=O)C1CC(O)CN1C(=O)Oc1ccccc1)c1ccc(Br)cc1 (stereo unspecified),0%,?,14%
CC1Cc2ccccc2N1C(=O)CSc1nc(N)cc(=O)[nH]1 (stereo unspecified),-9%,11,-8%
CCN1CCc2c(sc(NC(=O)c3ccc(S(=O)(=O)N4CCOCC4)cc3)c2C(N)=O)C1,-14%,27,40µM*
O=C(NCc1ccc(Cl)cc1)C(=O)N/N=C/c1ccc(Br)cc1,.,.,6%
CCOC(=O)c1c(/N=C/c2cc([N+](=O)[O-])ccc2O)sc(C)c1C,-11%,-12,20µM*
COC(=O)c1c(C)[nH]c(C(=O)NCc2ccco2)c1C,.,.,0%
Cc1ccc(/C=C/S(=O)(=O)NCC(=O)OCC(=O)N2CC(=O)Nc3ccccc32)cc1,.,.,-8%
CCc1nc2ccccc2[nH]1,-2%,9,4%
CO[C@H]1COC(=O)C/C=C\[C@H](C)[C@H](OC)COC(=O)[C@@H](C)COC(=O)C/C=C\[C@@H]1C,.,.,4%[13.5 µM]
CC/C(=N/O)C(=O)c1ccc(Br)cc1,.,.,8%
O=C(NCc1ccc2c(c1)OCO2)c1ccc(CS(=O)(=O)c2ccc(Br)cc2)o1,4%,-87*,-10%
O=C(COc1ccc(/C=N/NS(=O)(=O)c2ccccc2)cc1)Nc1ccc(F)cc1,.,12,-3%
Cc1ccc(S(=O)(=O)Oc2ccc(/C=C(/NC(=O)c3ccccc3)C(=O)NC(C)C(=O)O)cc2)cc1 (stereo unspecified),.,.,4µM*
COc1ccccc1Nc1nc2c(s1)CCC2,?,78,18µM*
COc1ccc(C2CC(c3ccc(F)cc3)Nc3nc(N)nn32)cc1 (stereo unspecified),-16%,40,2%
COc1ccc(-c2ccc(C(=S)N3CCN(C(C)=O)CC3)o2)cc1,11µM*,?,11µM*
Cn1nc([N+](=O)[O-])nc1Sc1nnnn1-c1ccc(C(=O)O)cc1,.,.,0%
C=CCNC(=O)/C(=C/c1cn(-c2ccccc2)nc1-c1cccc([N+](=O)[O-])c1)NC(=O)c1ccccc1,.,14,1µM*
CCOC(=O)c1ccc(NC(=S)NNC(=O)C2(C)CC2(Cl)Cl)cc1 (stereo unspecified),28µM*,104,10µM*
Nc1ccc(N=Nc2c(S(=O)(=O)O)cc3ccccc3c2S(=O)(=O)O)cc1,-8%,.,11%[13.5 µM]
COc1ccc(COC(=O)N/N=C2/C[C@@H](O)[C@@H](O)[C@@H]3[C@H]4C(=O)N(c5ccc(F)cc5F)C(=O)[C@@H]4CC[C@@H]23)cc1,.,.,-3%[13.5 µM]
CN(C)/C=N/c1sc2c(c1C#N)CCCC2,.,.,2µM*
Cc1ccccc1-c1cc(NCCN2CCOCC2)ncn1,.,.,15%
SMILES,HPGD block,PNC inhibitor,ALDH1A1 inh
OC(CNc1nc2ccccc2s1)c1ccccc1 (stereo unspecified),10µM*,-82*,7%
COc1ccc(CCCC(=O)NC2CCCCC2)cc1,?,15,7%
c1ccc(-c2nc(C3CCCCC3)no2)cc1,-1%,-7,3%
CC1CCN(C(=O)CCc2nc3cc(S(=O)(=O)N(C)C)ccc3n2C)CC1,-7%,19,11µM*
O=c1c(F)cn(C2CCCO2)c(=O)n1Cc1ccc(Cl)cc1 (stereo unspecified),.,.,-6%
CCS(=O)(=O)n1nc(-c2ccc(Cl)cc2)nc1SC,13µM*,10,?
O=C(CSc1nnc(NC(=O)c2ccc(S(=O)(=O)N3CCOCC3)cc2)s1)Nc1ccccc1C(F)(F)F,-19%,43,-16%
Cc1cc(=O)oc2cc(NC(=O)c3cc4ccccc4o3)ccc12,?,30,?
CC(=O)Cc1nsc(Nc2ccc(F)cc2)n1,.,.,-4%
COc1ccc(CCNC(=O)COC(=O)CCC(=O)c2ccc(F)cc2)cc1,.,.,3%
COc1ccc(-n2c(CCc3ccccc3)nnc2SCC(=O)NCc2ccccc2)cc1,-14%,-108*,?
Cc1ccc(N(CC(=O)NC(C)(C)C)C(=O)CS(=O)CC(=O)Nc2ccc3c(c2)OCO3)cc1 (stereo unspecified),.,.,-5%
C=CCO/N=C(/CCC)C1=C(N)CC(C)(C)CC1=O,.,.,9%
CCCCC(=O)Nc1ccc(NC(=S)NC(=O)CCCCl)cc1OC,-19%,-4,?
CCCCNc1c(C(=O)OCC)c(C)nc2c1cnn2CC,-12%,.,2%
O=C(N/N=C/c1c(Cl)cccc1Cl)c1ccc(F)cc1,-3%,3,11%
S=C(Nc1ccccc1Cl)Nc1ccc(Cl)cc1Cl,-25%,4,?
Cc1cc2nc(CSc3ccc(Cl)cc3)cc(=O)n2[nH]1,.,.,0%
O=C(CSc1nc(O)cc(=O)n1-c1ccccc1)Nc1ccc2c3c(cccc13)CC2,-6%,16,?
COC(=O)c1sc2nc(C)c([N+](=O)[O-])c(C)c2c1N,-13%,-13,6%
COCC(=O)N1CCC[C@@]2(CCN(c3ccncc3)C2)C1,-3%,.,9%
CC(C)OC(=O)c1cn(-c2ccccc2)nc1-c1ccco1,-24%,?,11µM*
CSc1nsc(SCC(=O)N2CCc3ccccc32)n1,-22%,-15,?
N#Cc1ccc(-c2ccc(OCC(=O)NCC(=O)Nc3ccc(F)c(F)c3F)cc2)cc1,?,-15,?
Cc1ccc(-c2csc(=S)n2CC(=O)OCC(=O)NCc2ccc(F)cc2)cc1,16µM*,-19,13µM*
SMILES,HPGD block,PNC inhibitor,ALDH1A1 inh
CC(=O)Nc1ccc(NC(=O)C2CCCN2C(=O)Nc2ccc(F)c([N+](=O)[O-])c2)cc1 (stereo unspecified),.,.,1%
COC(=O)C1CCN(C(c2cc(OC)c(OC)c(OC)c2)c2sc3nc(C)nn3c2O)CC1 (stereo unspecified),-4%,?,-6%
CCN(C(=O)c1cc2ccccc2oc1=O)c1cccc(C)c1,?,?,14µM*
O=C(c1ccccc1)n1c(=S)nc2ccccn21,.,21,-2%
CC(CCC(=O)O)C1CCC2C3CC[C@H]4CC(O)CC[C@@]4(C)C3CC(O)[C@]12C (stereo partly specified),0%,.,-3%
CCOC(=O)c1cc(CC)sc1NC(=O)COC(=O)c1cc[n+]([O-])cc1,.,.,1%
COC(=O)/C=C/C(=O)N1CCN(c2cccc(Cl)c2)CC1,-2%,?,10µM*
Cc1ccc(-c2csc3ncnc(SCc4ccc(C(=O)O)cc4)c23)cc1,.,.,-5%
Cc1ccc(N(C(=O)C2CCC(=O)N2)C2(C(=O)NC3CCCC3)CCCCC2)cc1 (stereo unspecified),6%,-14,-6%
CC(C)N1CCC(N2CCN(C3CCCCCC3)CC2CCO)CC1 (stereo unspecified),.,.,1%
COC(=O)c1cc2c(C)cc3ccc(C)cn3c-2c1C(=O)OC,-20%,-21,25µM*
CCn1c(SCC(=O)NCc2ccco2)nnc1-c1cccs1,25µM*,-26,8.9µM*
O=C(O)c1ccc(CSc2nc(-c3ccc(Cl)cc3)cc(C(F)(F)F)n2)cc1,13µM*,18,2%
CCOC(=O)c1ccc(N)cc1,-9%,.,10%
O=c1[nH]c(CN2CCCCC2)nc2c1C1(CCCCC1)Cc1ccccc1-2,-10%,?,6%
O=C(NCc1ccco1)c1csc(Nc2ccccc2Cl)n1,16µM*,-117*,?
COc1ccc(-c2cc(-c3ccc(OC)cc3)c(C#N)c(SC)n2)cc1,?,-100*,?
Cc1cc(C)cc(C(=O)OCC(=O)Nc2cccc(S(=O)(=O)NC3=NCCCCC3)c2)c1,-8%,-96*,0%
COc1ccccc1-c1noc(-c2ccccc2)n1,-35%,-6,?

# Screening data deposited in PubChem by National Center for Advancing Translational Sciences (NCATS).
